For some of these results: Results with a measured potency or affinity are listed apart.
How the values were obtained:
Parameters in all cases: scale not given: direction of the effect not stated beside the values
[1] = molecular target: Protein translocase subunit SecA (Escherichia coli (strain K12)) (UniProt P10408); test: Assay to Identify E. coli SecA ATPase Inhibitors; assay type: functional; details: 30 µM
[2] = molecular target: T1, Ubiquitin-activating enzyme e1, putative (Leishmania donovani (strain BPK282A1)) (UniProt E9BSI1); test: Leishmania donovani Ubiquitin Activating Enzyme (LdE1); assay type: functional; details: 30 µM
T1 sequence (whole entry): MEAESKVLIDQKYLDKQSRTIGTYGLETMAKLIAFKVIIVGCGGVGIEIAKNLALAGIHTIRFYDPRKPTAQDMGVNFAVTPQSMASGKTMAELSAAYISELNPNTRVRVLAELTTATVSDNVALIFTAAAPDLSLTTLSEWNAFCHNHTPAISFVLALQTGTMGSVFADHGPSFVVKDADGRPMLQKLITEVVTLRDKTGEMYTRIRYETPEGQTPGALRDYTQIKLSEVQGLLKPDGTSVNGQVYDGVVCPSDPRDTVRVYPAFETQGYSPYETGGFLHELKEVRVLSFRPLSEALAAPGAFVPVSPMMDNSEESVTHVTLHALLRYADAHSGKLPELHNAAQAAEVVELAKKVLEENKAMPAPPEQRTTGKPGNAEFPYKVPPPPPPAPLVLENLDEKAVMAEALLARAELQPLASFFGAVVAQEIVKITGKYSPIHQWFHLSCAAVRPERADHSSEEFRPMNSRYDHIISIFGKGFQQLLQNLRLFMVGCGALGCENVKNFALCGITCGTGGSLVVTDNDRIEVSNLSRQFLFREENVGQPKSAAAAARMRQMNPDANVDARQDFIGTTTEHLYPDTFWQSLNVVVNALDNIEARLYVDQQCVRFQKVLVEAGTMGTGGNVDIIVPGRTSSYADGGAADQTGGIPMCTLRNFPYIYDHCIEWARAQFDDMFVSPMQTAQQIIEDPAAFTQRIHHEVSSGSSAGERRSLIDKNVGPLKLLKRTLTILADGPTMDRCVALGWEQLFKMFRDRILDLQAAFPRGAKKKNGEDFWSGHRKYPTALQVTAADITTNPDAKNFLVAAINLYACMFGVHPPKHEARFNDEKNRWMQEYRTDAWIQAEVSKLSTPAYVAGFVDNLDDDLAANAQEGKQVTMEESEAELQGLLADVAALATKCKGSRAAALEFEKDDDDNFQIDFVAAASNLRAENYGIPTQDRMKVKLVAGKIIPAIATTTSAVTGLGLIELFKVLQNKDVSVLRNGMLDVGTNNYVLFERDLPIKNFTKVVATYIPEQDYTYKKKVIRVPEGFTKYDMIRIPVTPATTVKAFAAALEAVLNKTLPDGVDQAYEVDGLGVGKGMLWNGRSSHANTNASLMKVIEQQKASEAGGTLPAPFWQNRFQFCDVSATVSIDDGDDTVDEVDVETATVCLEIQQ

[3] = molecular target: AMP-activated protein kinase, AMPK (Homo sapiens) (UniProt P54646+O43741+P54619+Q9UGJ0+Q9Y478+Q13131+Q9UGI9); test: AMP-dependent Kinase enzyme assay. An in vitro enzyme assay that detects ADP turnover that is directly proportional to AMPK activity. This uses naive AMPK that is activated during the assay with MK-8722; assay type: functional; details: 30 µM
[4] = molecular target: Sialic acid-binding Ig-like lectin 9 (Homo sapiens) (UniProt Q9Y336); test: Hs-Siglec9 ALPHAscreen SOP 20170721; details: 10 µM
Chain of Sialic acid-binding Ig-like lectin 9 (Homo sapiens) (Q9Y336 whole entry): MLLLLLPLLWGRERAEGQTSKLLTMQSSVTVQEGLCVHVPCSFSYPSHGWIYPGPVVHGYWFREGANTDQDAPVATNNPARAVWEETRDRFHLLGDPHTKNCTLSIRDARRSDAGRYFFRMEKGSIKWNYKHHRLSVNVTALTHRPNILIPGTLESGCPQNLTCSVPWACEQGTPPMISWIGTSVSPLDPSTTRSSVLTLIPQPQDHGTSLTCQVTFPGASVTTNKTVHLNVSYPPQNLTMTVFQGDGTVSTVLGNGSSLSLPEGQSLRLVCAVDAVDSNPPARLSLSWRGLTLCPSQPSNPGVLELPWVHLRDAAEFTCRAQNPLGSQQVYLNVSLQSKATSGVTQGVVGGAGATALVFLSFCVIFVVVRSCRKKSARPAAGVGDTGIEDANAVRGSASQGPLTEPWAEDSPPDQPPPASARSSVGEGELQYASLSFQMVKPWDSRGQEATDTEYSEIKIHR

Trypanosoma cruzi = test: Trypanosoma cruzi phosphomannomutase and mannose-1-phosphate guanylyltransferase assay; assay type: functional; details: 10 µM
[5] = molecular target: T2, Arginase-2, mitochondrial (Homo sapiens) (UniProt P78540); test: in vitro enzyme assay to detect the production of urea directly proportional to the activity of Arginase II; assay type: functional; details: 33.3 µM; also: in the data most compounds retested in dose-response had high values
T2 sequence (whole entry): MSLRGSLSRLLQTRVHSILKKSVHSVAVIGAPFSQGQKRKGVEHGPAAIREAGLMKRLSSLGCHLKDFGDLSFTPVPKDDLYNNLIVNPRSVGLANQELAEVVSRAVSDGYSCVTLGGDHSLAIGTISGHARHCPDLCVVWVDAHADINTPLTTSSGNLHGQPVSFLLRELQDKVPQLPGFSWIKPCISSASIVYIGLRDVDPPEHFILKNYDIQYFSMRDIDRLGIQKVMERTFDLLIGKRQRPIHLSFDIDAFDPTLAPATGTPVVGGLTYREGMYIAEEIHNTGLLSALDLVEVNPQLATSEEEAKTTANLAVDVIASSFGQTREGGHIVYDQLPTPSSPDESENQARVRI

[6] = molecular target: T3, Proteasome subunit beta (Trypanosoma cruzi) (UniProt O96673); test: Trypanosoma cruzi proteasome chymotrypsin-like activity (TcProtChymo) assay.; also: in the data most compounds retested in dose-response had high values; assay type: functional; details: 9.37 µM
T3 sequence (whole entry): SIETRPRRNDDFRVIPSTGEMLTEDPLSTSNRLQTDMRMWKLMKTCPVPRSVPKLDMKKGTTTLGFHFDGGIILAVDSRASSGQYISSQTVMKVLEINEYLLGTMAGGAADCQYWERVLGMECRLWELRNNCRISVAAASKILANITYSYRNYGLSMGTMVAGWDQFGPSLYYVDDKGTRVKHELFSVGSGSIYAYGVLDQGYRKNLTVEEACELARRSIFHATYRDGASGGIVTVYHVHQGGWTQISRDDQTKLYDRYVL

Homo sapiens = species on record: Homo sapiens; test: To identify inhibition of the IFN signalling (Jak-Stat) pathway via expression of an eGFP reporter gene under the control of an IFN-stimulated response element (ISRE) containing MxA promoter.; assay type: functional; details: 30 µM
[7] = molecular target: T4, Tyrosyl-tRNA synthetase, putative (Trypanosoma cruzi (strain CL Brener)) (UniProt Q4DSP6); test: Trypanosoma cruzi tyrosyl tRNA synthetase (TcYRS) _High Tyrosine SOP; assay type: functional; details: 30 µM; also: in the data most compounds retested in dose-response had high values
T4 sequence (whole entry): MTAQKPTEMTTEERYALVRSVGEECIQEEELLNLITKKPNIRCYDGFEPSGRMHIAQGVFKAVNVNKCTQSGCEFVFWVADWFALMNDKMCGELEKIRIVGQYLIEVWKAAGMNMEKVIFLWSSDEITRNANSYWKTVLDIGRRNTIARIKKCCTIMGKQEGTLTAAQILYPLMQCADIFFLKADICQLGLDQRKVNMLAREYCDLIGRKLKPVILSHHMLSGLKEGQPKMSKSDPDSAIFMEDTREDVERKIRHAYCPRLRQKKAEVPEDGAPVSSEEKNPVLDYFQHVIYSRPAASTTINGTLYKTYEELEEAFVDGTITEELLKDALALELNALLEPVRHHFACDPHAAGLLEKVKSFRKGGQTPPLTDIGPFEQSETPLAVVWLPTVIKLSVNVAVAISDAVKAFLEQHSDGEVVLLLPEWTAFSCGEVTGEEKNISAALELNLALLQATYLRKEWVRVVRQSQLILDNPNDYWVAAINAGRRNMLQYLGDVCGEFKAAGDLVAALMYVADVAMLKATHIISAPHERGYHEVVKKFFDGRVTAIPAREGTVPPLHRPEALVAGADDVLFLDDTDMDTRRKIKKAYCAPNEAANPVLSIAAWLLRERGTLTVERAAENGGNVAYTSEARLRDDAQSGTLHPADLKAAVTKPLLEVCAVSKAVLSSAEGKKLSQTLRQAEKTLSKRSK

[8] = molecular target: T4, Tyrosyl-tRNA synthetase, putative (Trypanosoma cruzi (strain CL Brener)); test: Trypanosoma cruzi tyrosyl tRNA synthetase (TcYRS) SOP; assay type: functional; details: 30 µM
[9] = molecular target: Chromo domain-containing protein 1 (Saccharomyces cerevisiae (strain ATCC 204508 / S288c) (Baker's yeast)) (UniProt P32657); test: ScCHD-1 Enzyme Inhibition Assay; assay type: functional; details: 30 µM; also: in the data most compounds retested in dose-response had high values
Chain of Chromo domain-containing protein 1 (Saccharomyces cerevisiae (strain ATCC 204508 / S288c) (Baker's yeast)) (P32657 whole entry, the tested form may be a part): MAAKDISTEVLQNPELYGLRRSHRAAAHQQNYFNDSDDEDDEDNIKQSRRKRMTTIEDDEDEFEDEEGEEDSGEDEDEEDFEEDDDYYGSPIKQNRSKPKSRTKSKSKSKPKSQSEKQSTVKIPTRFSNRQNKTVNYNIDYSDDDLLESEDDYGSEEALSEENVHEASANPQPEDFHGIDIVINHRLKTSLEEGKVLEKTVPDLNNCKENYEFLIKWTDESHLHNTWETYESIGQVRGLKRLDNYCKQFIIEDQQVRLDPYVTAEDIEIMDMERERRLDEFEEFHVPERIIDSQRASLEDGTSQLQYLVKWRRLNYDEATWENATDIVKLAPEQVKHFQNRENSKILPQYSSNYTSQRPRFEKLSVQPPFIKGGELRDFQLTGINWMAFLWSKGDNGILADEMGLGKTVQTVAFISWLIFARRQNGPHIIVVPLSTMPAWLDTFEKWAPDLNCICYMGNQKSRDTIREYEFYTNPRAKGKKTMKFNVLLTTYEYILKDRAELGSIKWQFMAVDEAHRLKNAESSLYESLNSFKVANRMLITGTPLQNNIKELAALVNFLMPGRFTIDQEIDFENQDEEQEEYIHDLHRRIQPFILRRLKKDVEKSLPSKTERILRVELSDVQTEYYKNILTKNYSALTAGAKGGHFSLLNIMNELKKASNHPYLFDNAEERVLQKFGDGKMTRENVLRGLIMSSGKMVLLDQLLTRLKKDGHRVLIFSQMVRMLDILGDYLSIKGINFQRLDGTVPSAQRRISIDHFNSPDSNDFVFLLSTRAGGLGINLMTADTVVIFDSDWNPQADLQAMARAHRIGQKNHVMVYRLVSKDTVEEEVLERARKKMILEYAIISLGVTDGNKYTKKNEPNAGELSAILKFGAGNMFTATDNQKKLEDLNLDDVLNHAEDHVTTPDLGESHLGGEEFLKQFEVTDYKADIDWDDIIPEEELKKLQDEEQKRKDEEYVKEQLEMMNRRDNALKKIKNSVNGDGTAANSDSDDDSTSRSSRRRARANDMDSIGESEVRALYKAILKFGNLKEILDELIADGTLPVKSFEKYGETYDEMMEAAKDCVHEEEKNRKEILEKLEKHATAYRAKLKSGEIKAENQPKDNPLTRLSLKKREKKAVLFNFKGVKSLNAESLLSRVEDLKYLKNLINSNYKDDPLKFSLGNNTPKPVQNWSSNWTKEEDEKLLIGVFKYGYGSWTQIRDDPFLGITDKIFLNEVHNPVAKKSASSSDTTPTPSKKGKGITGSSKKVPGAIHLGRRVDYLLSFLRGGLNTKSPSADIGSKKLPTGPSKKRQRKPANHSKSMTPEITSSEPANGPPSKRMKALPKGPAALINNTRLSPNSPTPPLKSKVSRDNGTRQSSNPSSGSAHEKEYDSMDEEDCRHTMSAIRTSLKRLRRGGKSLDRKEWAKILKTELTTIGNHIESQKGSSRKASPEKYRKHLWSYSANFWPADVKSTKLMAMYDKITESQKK

Chain of Protein translocase subunit SecA (Escherichia coli (strain K12)) (P10408 whole entry): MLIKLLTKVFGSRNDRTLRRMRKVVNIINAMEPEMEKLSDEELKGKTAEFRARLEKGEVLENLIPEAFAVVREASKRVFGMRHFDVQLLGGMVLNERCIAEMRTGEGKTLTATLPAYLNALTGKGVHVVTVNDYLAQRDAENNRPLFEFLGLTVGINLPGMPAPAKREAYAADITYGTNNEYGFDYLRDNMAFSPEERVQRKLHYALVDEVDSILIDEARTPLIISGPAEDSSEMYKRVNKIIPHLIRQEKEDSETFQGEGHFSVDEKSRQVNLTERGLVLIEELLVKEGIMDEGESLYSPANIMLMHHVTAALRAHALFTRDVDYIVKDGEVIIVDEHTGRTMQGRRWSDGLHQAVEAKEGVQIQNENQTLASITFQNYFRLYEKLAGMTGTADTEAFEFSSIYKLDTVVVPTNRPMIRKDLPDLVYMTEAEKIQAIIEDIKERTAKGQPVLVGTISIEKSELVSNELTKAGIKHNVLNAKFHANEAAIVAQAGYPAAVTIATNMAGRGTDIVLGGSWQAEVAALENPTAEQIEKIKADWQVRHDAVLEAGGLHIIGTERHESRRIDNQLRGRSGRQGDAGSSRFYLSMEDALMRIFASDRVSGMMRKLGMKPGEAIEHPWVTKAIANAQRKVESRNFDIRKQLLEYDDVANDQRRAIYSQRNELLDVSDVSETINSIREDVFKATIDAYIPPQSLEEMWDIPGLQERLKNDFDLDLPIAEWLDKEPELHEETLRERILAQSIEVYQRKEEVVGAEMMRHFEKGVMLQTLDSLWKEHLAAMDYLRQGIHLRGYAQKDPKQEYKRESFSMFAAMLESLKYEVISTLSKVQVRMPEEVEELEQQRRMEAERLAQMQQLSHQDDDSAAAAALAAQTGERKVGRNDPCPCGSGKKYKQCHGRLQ

| SMILES | Percent Effect [1] | Percent Effect [2] | Percent Effect [3] | Percent Effect [4] | Percent Effect (Trypanosoma cruzi) | Percent Effect [5] | Percent Effect [6] | Percent Effect (Homo sapiens) | Percent Effect [7] | Percent Effect [8] | Percent Effect [9] |
| --- | --- | --- | --- | --- | --- | --- | --- | --- | --- | --- | --- |
| CC(C)c1nnc2n1CC(CNCc1ccncc1)CC2 (stereo not drawn) | -1.84% | 4.17% | -5.62% | -8.26% | -3.21% | 2.21% | 17% | -9.1% | 3.16% | -2.56% | -2.53% |
| Cc1ncc2c(n1)CN(Cc1noc(C3CC3)n1)CC2 | -6.18% | 15.6% | -33.1% | 11.6% | 5.43% | 2.85% | 8.11% | 2.58% | 6.8% | 19.5% | -13.7% |
| Cc1nccc(-c2cccc(NCC(=O)N3CCNC3=O)c2)n1 | -3.58% | 21.1% | -11.7% | 0.813% | 6.82% | -1.44% | 11.2% | 16.4% | 10.3% | 28.4% | -9.15% |
| c1ccc(Cn2cc(CNCC3CCCN3c3cccnn3)cn2)cc1 (stereo not drawn) | -3.01% | 7.89% | -1.98% | -4.74% | 1.96% | -7.55% | 15.5% | 1.15% | 15.3% | 28.4% | -4.79% |
| Cc1cc(=O)n(CC(=O)NCC2CCCO2)c(-c2cccc(Cl)c2)n1 (stereo not drawn) | -4.72% | 18.2% | -2.1% | 12.6% | 6.59% | 11% | 9.15% | -10.7% | 5.38% | 16.1% | -4.38% |
| CCCS(=O)(=O)NCC1CCOc2ccccc2C1 (stereo not drawn) | -7.2% | 0% | 3.87% | 5.88% | -5.61% | 17.9% | 5.32% | -3.37% | 0% | 6.17% | 3.34% |
| CCCNC(=O)CSc1nnc2[nH]c(=O)cc(CC)n12 | -1.19% | 19.2% | -3.66% | 6.46% | 1.37% | -1.36% | 15.4% | 10.2% | 7.53% | 17.5% | -7.28% |
| CCOCCN1CCN(Cc2nnc(C3CC3)o2)CC1CC (stereo not drawn) | -2.67% | 11% | -18% | 17.7% | 8.03% | 18.6% | 1.95% | 2.56% | 2.15% | 7.5% | -5.28% |
